Source: PubChem BioAssay AID1159580 (chemical genetic matrix, 2015)
Screen size: about 5,500 compounds; about 2,000 (36%) were called active. Inconclusive results (about 18%) are left out. Cut-off read from the data, not from the text of the source: active = normalized growth mostly below about 0.91 (no sharp cut-off); inconclusive = no clear call, values can overlap the other calls; inactive = mostly above about 0.92. The list shows a part of the results.

Assay: chemical genetic growth profiling, strain panel (AID 1159580);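 note: tested at 20 µM; growth read once vehicle control cultures reached saturation at 30 °C; 1 = growth at the plate median or of vehicle wells; lower values mean less growth of the strain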
Conditions: growth OD

Measured: normalized growth

CC(=O)S[C@@H]1CC2=CC(=O)CC[C@]2(C)[C@H]2CC[C@@]3(C)[C@@H](CC[C@@]34CCC(=O)O4)C12 (stereo not given in full)
inactive: S. cerevisiae deletion strains, locus YJR043C, strain POL32, hits give low values 1.01 | S. cerevisiae deletion strains, locus YJR066W, strain TOR1, hits give low values 0.981 | S. cerevisiae deletion strains, locus YJR075W, strain HOC1, hits give low values 1.01 | S. cerevisiae deletion strains, locus YKL009W, strain mrt4, hits give low values 1.01 | S. cerevisiae deletion strains, locus YKL068W, hits give low values 1.01 | S. cerevisiae deletion strains, locus YKL085W, strain MDH1 (second series), hits give low values 1.01 | S. cerevisiae deletion strains, locus YKL085W, strain MDH1, hits give low values 1.01 | S. cerevisiae deletion strains, locus YKL160W, strain elf1, hits give low values 1.03 | S. cerevisiae deletion strains, locus YKL190W, strain CNB1, hits give low values 0.995 | S. cerevisiae deletion strains, locus YKR001C, strain vps1, hits give low values 1.03 | S. cerevisiae deletion strains, locus YKR026C, strain gcn3, hits give low values 1.01 | S. cerevisiae deletion strains, locus YKR091W, strain srl3, hits give low values 1.01 | S. cerevisiae deletion strains, locus YLL001W, strain dnm1, hits give low values 1.05 | S. cerevisiae deletion strains, locus YLL026W, hits give low values 1.01 | S. cerevisiae deletion strains, locus YLL041C, strain sdh2, hits give low values 1.01 | S. cerevisiae deletion strains, locus YLR027C, strain aat2, hits give low values 1.02 | S. cerevisiae deletion strains, locus YLR039C, strain RIC1, hits give low values 1.02 | S. cerevisiae deletion strains, locus YLR058C, strain SHM2, hits give low values 1 | S. cerevisiae deletion strains, locus YLR102C, strain apc9, hits give low values 1.02 | S. cerevisiae deletion strains, locus YLR113W, strain HOG1, hits give low values 1.03 | S. cerevisiae deletion strains, locus YLR221C, strain rsa3, hits give low values 0.984 | S. cerevisiae deletion strains, locus YLR258W, strain gsy2, hits give low values 0.997 | S. cerevisiae deletion strains, locus YLR262C, strain YPT6 (second series), hits give low values 1.03 | S. cerevisiae deletion strains, locus YLR262C, strain YPT6, hits give low values 1.04 | S. cerevisiae deletion strains, locus YLR268W, strain sec22, hits give low values 1.03 | S. cerevisiae deletion strains, locus YLR320W, strain mms22, hits give low values 0.975 | S. cerevisiae deletion strains, locus YLR330W, strain CHS5, hits give low values 1.01 | S. cerevisiae deletion strains, locus YLR342W, strain FKS1 (second series), hits give low values 1 | S. cerevisiae deletion strains, locus YLR342W, strain FKS1, hits give low values 1.05 | S. cerevisiae deletion strains, locus YLR357W, strain rsc2, hits give low values 1.06 | S. cerevisiae deletion strains, locus YLR370C, strain arc18, hits give low values 1.02 | S. cerevisiae deletion strains, locus YLR371W, strain rom2, hits give low values 1.03 | S. cerevisiae deletion strains, locus YLR384C, strain iki3, hits give low values 1.01 | S. cerevisiae deletion strains, locus YLR418C, strain cdc73, hits give low values 1.03 | S. cerevisiae deletion strains, locus YML016C, strain PPZ1, hits give low values 1 | S. cerevisiae deletion strains, locus YML032C, strain rad52, hits give low values 1.02 | S. cerevisiae deletion strains, locus YML120C, strain ndi1, hits give low values 1.02 | S. cerevisiae deletion strains, locus YML124C, strain tub3, hits give low values 1.04 | S. cerevisiae deletion strains, locus YMR058W, strain fet3, hits give low values 1.01 | S. cerevisiae deletion strains, locus YMR078C, strain ctf18, hits give low values 1.03 | S. cerevisiae deletion strains, locus YMR125W, strain sto1, hits give low values 1.01 | S. cerevisiae deletion strains, locus YMR129W, hits give low values 1.01 | S. cerevisiae deletion strains, locus YMR205C, strain PFK2, hits give low values 1.02 | S. cerevisiae deletion strains, locus YMR223W, strain ubp8, hits give low values 1.03 | S. cerevisiae deletion strains, locus YMR231W, strain pep5, hits give low values 1.01 | S. cerevisiae deletion strains, locus YMR307W, strain GAS1, hits give low values 0.999 | S. cerevisiae deletion strains, locus YNL067W, strain RPL9B, hits give low values 1.01 | S. cerevisiae deletion strains, locus YNL071W, strain lat1, hits give low values 1.01 | S. cerevisiae deletion strains, locus YNL183C, strain NPR1, hits give low values 0.977 | S. cerevisiae deletion strains, locus YNL209W, strain ssb2, hits give low values 1.01 | S. cerevisiae deletion strains, locus YNL233W, strain BNI4, hits give low values 1.01 | S. cerevisiae deletion strains, locus YNL248C, strain rpa49, hits give low values 0.97 | S. cerevisiae deletion strains, locus YNL250W, strain rad50, hits give low values 1.02 | S. cerevisiae deletion strains, locus YNL271C, strain bni1, hits give low values 1.04 | S. cerevisiae deletion strains, locus YNL298W, strain CLA4, hits give low values 1.04 | S. cerevisiae deletion strains, locus YNL307C, strain MCK1, hits give low values 1.04 | S. cerevisiae deletion strains, locus YNL322C, strain KRE1 (second series), hits give low values 1 | S. cerevisiae deletion strains, locus YNL322C, strain KRE1, hits give low values 1 | S. cerevisiae deletion strains, locus YNR049C, strain mso1, hits give low values 1.01 | S. cerevisiae deletion strains, locus YNR052C, strain pop2, hits give low values 1.02 | S. cerevisiae deletion strains, locus YOL006C, strain TOP1, hits give low values 0.994 | S. cerevisiae deletion strains, locus YOL012C, strain htz1 1.16 | S. cerevisiae deletion strains, locus YOL147C, strain pex11, hits give low values 1.02 | S. cerevisiae deletion strains, locus YOR001W, strain rrp6, hits give low values 1.03 | S. cerevisiae deletion strains, locus YOR061W, strain CKA2, hits give low values 1 | S. cerevisiae deletion strains, locus YOR069W, strain VPS5, hits give low values 1 | S. cerevisiae deletion strains, locus YOR070C, strain gyp1, hits give low values 0.996 | S. cerevisiae deletion strains, locus YOR080W, strain dia2, hits give low values 1.03 | S. cerevisiae deletion strains, locus YOR083W, strain WHI5, hits give low values 1 | S. cerevisiae deletion strains, locus YOR106W, strain vam3, hits give low values 1.04 | S. cerevisiae deletion strains, locus YOR136W, strain idh2, hits give low values 1.03 | S. cerevisiae deletion strains, locus YOR144C, strain elg1, hits give low values 1.01 | S. cerevisiae deletion strains, locus YOR184W, strain ser1, hits give low values 1.03 | S. cerevisiae deletion strains, locus YOR231W, strain MKK1, hits give low values 1.02 | S. cerevisiae deletion strains, locus YOR265W, strain rbl2, hits give low values 1.01 | S. cerevisiae deletion strains, locus YOR270C, strain vph1, hits give low values 0.968 | S. cerevisiae deletion strains, locus YOR290C, strain snf2, hits give low values 0.977 | S. cerevisiae deletion strains, locus YOR316C, strain cot1, hits give low values 1.03 | S. cerevisiae deletion strains, locus YPL051W, strain arl3, hits give low values 1.01 | S. cerevisiae deletion strains, locus YPL078C, strain atp4, hits give low values 1.04 | S. cerevisiae deletion strains, locus YPL106C, strain sse1, hits give low values 0.985 | S. cerevisiae deletion strains, locus YPL240C, strain hsp82, hits give low values 1 | S. cerevisiae deletion strains, locus YPL241C, strain CIN2, hits give low values 1 | S. cerevisiae deletion strains, locus YPL256C, strain CLN2, hits give low values 1.09 | S. cerevisiae deletion strains, locus YPR119W, strain clb2, hits give low values 1.03 | S. cerevisiae deletion strains, locus YPR141C, strain kar3, hits give low values 1.03 | S. cerevisiae deletion strains, locus YPR163C, strain tif3, hits give low values 1.04 | S. cerevisiae deletion strains, locus YPR167C, strain met16, hits give low values 1.03 | S. cerevisiae deletion strains, strain wtn01, hits give low values 1.03 | S. cerevisiae strains, strain wild type, hits give low values 1
